# Screening data: PubChem, several laboratories
# MEKK3 PB1 HTS = modulators of MEKK3-MEK5 PB1 binding, primary screen, biochemical, wildtype MEKK3, multiplex bead flow cytometry, Alexa488-MEK5 | 290,000 tested, 1.4% active | Mitogen-activated protein kinase kinase kinase 3 (Homo sapiens), Q99759 | bead-based flow cytometry, Alexa488-MEK5 binding to MEKK3; actives lie on both sides; 0 = blocked by unlabeled MEK5, 100 = vehicle | binding response (% of control), % at 10 µM;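 active means binding response more than 3 SD above or below the average of its plate-row segment, actives on both sides; inconclusive means wells at one plate position flagged as instrument error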;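 further: Alexa488 bead fluorescence after subtracting the streptavidin-only scavenger bead signal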
# MEKK2wt PB1 HTS = modulators of MEK5 binding to wildtype MEKK2, primary screen, biochemical, multiplex bead flow cytometry, Alexa488-MEK5. Alexa488-MEK5 binding to MEKK2 WT; actives lie on both sides. AID 1531, 2009. Mitogen-activated protein kinase kinase kinase 2 (Homo sapiens), Q9Y2U5. binding response (% of control), % at 10 µM. 290,000 tested, 1.1% active; in the data active means binding response below about 67% or above about 130%; inconclusive means no clear call, values can overlap the other calls; inactive means in between
# UBC13 inh = UBC13 polyubiquitin chain formation inhibitors, primary screen, biochemical, TR-FRET, uHTS; Ubiquitin-conjugating enzyme E2 N (Homo sapiens), P61088; inhibition, % at 20 µM; 330,000 tested, 0.47% active; AID 485273, 2010; in the data active means inhibition above about 45%, passing the limit was not always enough; inconclusive means no clear call, values can overlap the other calls
# Rce1 inhib = yeast Rce1p protease inhibitors, primary screen, biochemical, fluorescence, cell-free homogeneous | 290,000 tested, 0.27% active | yeast membranes, quenched prenylated peptide cleavage fluorescence | CAAX prenyl protease 2 (Saccharomyces cerevisiae (strain ATCC 204508 / S288c)), Q03530 | calls only;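 active means fall in fluorescence gain of 50% or more versus controls, with final raw signal at or below 3038400; inconclusive means same 50% fall but final raw signal above 3038400; inactive means fall in fluorescence gain under 50%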;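 further: plate controls were neutral control wells for no effect and wells lacking membranes for full effect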
# Target sequence (Q03530 whole entry, looked up): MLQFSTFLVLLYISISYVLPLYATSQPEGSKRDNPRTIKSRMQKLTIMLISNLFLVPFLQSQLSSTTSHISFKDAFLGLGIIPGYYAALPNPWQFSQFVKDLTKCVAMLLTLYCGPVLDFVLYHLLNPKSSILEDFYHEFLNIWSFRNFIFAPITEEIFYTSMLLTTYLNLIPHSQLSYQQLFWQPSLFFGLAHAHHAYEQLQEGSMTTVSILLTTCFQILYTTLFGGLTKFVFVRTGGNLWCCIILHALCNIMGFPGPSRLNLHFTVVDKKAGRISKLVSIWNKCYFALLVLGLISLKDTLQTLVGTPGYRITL
# MEKK2 mut-MEK5 = MEK5 binding signal on mutant MEKK2 PB1, primary screen, biochemical, multiplex bead flow cytometry, Alexa488-MEK5; Alexa488-MEK5 binding to MEKK2 mutant; percent response, % at 10 µM; 290,000 tested, 0.35% active; AID 1530, 2009; in the data active means percent response above about 24%, passing the limit was not always enough
# Casp3 counter = CASP3 inhibitor validation, counterassay for project on UBE2N polyubiquitination blockers, biochemical, one dose. inhibition, % at 20 µM. shares compounds with UBC13 inh. 1,400 tested, 4% active. Recombinant caspase-3, Caspase-Glo 3/7 luminescence, 60 min. AID 488856, 2010;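 active means mean inhibition across replicates above about 26%, limit read from the data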;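 further: plate controls were DMSO with caspase-3 for no effect and DMSO wells lacking enzyme for full effect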
# Target sequence (P42574 whole entry, looked up): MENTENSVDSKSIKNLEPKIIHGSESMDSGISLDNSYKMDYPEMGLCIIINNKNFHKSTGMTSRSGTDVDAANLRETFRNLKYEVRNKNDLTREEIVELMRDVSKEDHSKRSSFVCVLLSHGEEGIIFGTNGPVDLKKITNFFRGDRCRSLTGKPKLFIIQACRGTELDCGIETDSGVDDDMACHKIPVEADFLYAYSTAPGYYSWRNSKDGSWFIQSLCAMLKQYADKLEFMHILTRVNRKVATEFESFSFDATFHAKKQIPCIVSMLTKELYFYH
# UBC13 confirm = UBC13 polyubiquitination inhibitors, single-point retest, confirmation, biochemical, TR-FRET, single concentration | shares compounds with UBC13 inh | inhibition, % at 10 µM | 1,400 tested, 68% active | AID 488859, 2010; in the data active means inhibition above about 45%; inconclusive means no clear call, values can overlap the other calls
# * marks the source's active call; other numbers are inactive results; i = inactive; ? = inconclusive; nt = no result given; + = active, no number; ! = not confirmed by another sample. Sampled rows, rich in hits. Any-hit rate of the full collection: about 2.5%.
SMILES,MEKK3 PB1 HTS,MEKK2wt PB1 HTS,UBC13 inh,Rce1 inhib,MEKK2 mut-MEK5,Casp3 counter,UBC13 confirm
CCC(C)(C)c1ccc(OCCCC[n+]2cccc(C)c2C)c(C(C)(C)CC)c1,75,170*,82*,+,41,-3,100*
NC1=NC[C@@H](Cc2ccc(O)cc2)N1CCc1cc(C(F)(F)F)cc(C(F)(F)F)c1,115,120,64*,i,8,-4,36
CC[C@H]1CN2CCc3cc(OC)c(OC)cc3C2C[C@@H]1C[C@H]1NCCc2cc(OC)c(OC)cc21 (stereo partly specified),nt,nt,53*,nt,nt,3,10
C[C@@H]1O[C@@H](O[C@H]2[C@H](Oc3cc(O)c4c(c3)OC(c3ccc(O)cc3)CC4=O)O[C@H](CO)[C@@H](O)[C@@H]2O)[C@H](O)[C@H](O)[C@H]1O (stereo partly specified),nt,nt,97*,i,nt,-2,100*
COc1cccc(-c2sc3ccccc3c2-c2ccc(OCCN3CCCC3)cc2)c1,nt,nt,84*,nt,nt,-4,68*
NC(=O)c1nsc(C(=O)N(c2cccc(F)c2)C(C(=O)NCC2CCCO2)c2c[nH]c3ccccc23)c1N (stereo unspecified),101,102,79*,i,-4,0,87*
COc1ccccc1/C=N/Nc1cc(C)nc2ccc(C)cc12,110,108,-6,nt,4,nt,nt
CN1CCN(Cc2nc3ccccc3c(=O)n2Cc2nc(-c3ccc([N+](=O)[O-])cc3)cs2)CC1,101,132,79*,i,40,2,57*
c1ccc2c(C[C@@H]3CNCCN3CCCCC3CCCCC3)cccc2c1,nt,nt,74*,nt,nt,-1,61*
CC[C@@H](C)[C@@H]1CN([C@@H](C)CN2CCC[C@H]2CN2C(N)=NC[C@H]2CC(C)C)C(=N)N1CCc1ccc(Cl)c(Cl)c1,nt,nt,69*,nt,nt,0,70*
O=C(O)c1cccc(-c2ccc(/C=c3/sc4nc5ccccc5n4c3=O)o2)c1,102,92,-32,i,-2,nt,nt
CC(C)OCCCNC(=O)Nc1cccc2ccccc12,103,95,-4,i,-7,nt,nt
CCCN(c1ccc(OCC)cc1)S(=O)(=O)c1ccc2c(c1)NC(=O)CO2,104,105,2,i,3,nt,nt
CC1(C)O[C@@H]2[C@H](O1)[C@@H](COS(=O)(=O)O)O[C@H]2n1c(=S)[nH]c2c(=O)[nH]c(N)nc21,nt,nt,-7,nt,nt,nt,nt
CNC(=O)NC(=O)CSc1nnc(C(F)(F)F)n1C,104,104,-1,i,2,nt,nt
CC(C)[C@@H]1CN=C(N)N1C[C@@H]1CCCN1C[C@H](C)N1C[C@@H](Cc2ccccc2)N(CCc2ccc(Cl)c(Cl)c2)C1=N,nt,nt,70*,nt,nt,-2,46*
COc1ccc(Nc2sc(C(=O)c3ccc(Cl)cc3)c(N)c2C(=O)Nc2ccccc2OC)cc1,69,67,-31,i,-8,nt,nt
COc1ccccc1NC(=O)CSc1nncn1-c1ccccc1,101,103,-4,i,7,nt,nt
Cn1c(=O)[nH]c(=O)c2c1nc(NCc1ccco1)n2Cc1ccccc1Cl,105,101,5,i,2,nt,nt
CCN1CCN(C(=O)C(=O)c2cn(CC(=O)N3CCCC3)c3ccccc23)CC1,99,100,-6,i,-4,nt,nt
CC1Nc2ccccc2C(=O)N1NS(=O)(=O)c1ccccc1 (stereo unspecified),96,93,9,i,-2,nt,nt
Cc1cc(N2CCN(C)CC2)nc2ccc(NC(=S)N3CCN(c4ccc(F)cc4)CC3)cc12,105,125,47*,i,14,-3,38
CCN1CCN(CCCNC(=O)c2ccc(/C=C3/Sc4ccccc4N(Cc4ccccc4F)C3=O)cc2)CC1,102,177*,46*,i,40,0,54*
CCO[C@H]1OC(C(=O)NC2CC2)=C[C@@H](c2c[nH]c3ccccc23)[C@@H]1CCCO,92,87,-6,i,5,nt,nt
C#CCOCCOCCOCCNc1nc(N2CCN(C(=O)[C@H]([C@@H](C)CC)n3cc([C@@H](N)Cc4ccc(O)cc4)nn3)CC2)nc(N2CCN(C(=O)[C@H](Cc3cc4ccccc4[nH]3)n3cc([C@@H](N)CC(C)C)nn3)CC2)n1,nt,nt,87*,nt,nt,-4,61*
SMILES,MEKK3 PB1 HTS,MEKK2wt PB1 HTS,UBC13 inh,Rce1 inhib,MEKK2 mut-MEK5,Casp3 counter,UBC13 confirm
CC(C(=O)NN)c1ccc([N+](=O)[O-])cc1 (stereo unspecified),106,105,10,nt,2,nt,nt
COCCNC(=O)Cc1cn(C)c2ccccc12,110,112,6,i,19,nt,nt
O=C(O)C(Cc1c[nH]c2ccccc12)NS(=O)(=O)c1ccc2ccccc2c1 (stereo unspecified),95,96,3,i,-1,nt,nt
O=C(c1ccc(Br)cc1)N(Cc1nc2ccccc2c(=O)[nH]1)C1CCCC1,108,103,11,i,3,nt,nt
O=C(Cc1coc2ccc3ccccc3c12)NCc1ccccc1,93,91,14,i,0,nt,nt
CCOC(=O)N1CCN(C(=O)c2ccc3c(c2)N(Cc2ccc(F)cc2)CCS3)CC1,102,100,48*,i,-1,0,33
CCC(C)NC(=O)CN1C(=O)c2cccc3cccc1c23 (stereo unspecified),102,100,10,i,5,nt,nt
Cn1c2ccc(F)cc2c2nc3ccccc3nc21,103,104,51*,i,14,9,14
O=C(CSCc1ccc([N+](=O)[O-])cc1)NN=C1CCCCCC1,90,92,91*,i,-2,-2,105*
COC(=O)c1ccc(Cn2c(O)c(N=NC(N)=S)c3ccccc32)o1,104,101,69*,i,3,2,81*
COc1ccc(Cc2nnc(N/N=C/c3ccc(O)cc3O)[nH]c2=O)cc1OC,107,101,-40,i,2,nt,nt
CCn1c(O)c(/C=C2\C=NN=C2c2ccccc2)sc1=S,86,89,4,i,-23,nt,nt
COc1ccccc1NC(=O)c1cc(S(=O)(=O)N2CCC3(CC2)OCCO3)ccc1F,100,100,56*,i,1,-4,40
CC(C)(C)c1ccc(C(=O)NCCCN2CCN(CCCNC(=O)c3ccc(C(C)(C)C)cc3)CC2)cc1,103,118,66*,i,8,-5,74*
CCN(Cc1ccccc1)S(=O)(=O)c1ccc(C(=O)N(CCCN(C)C)c2nc3cc(C)cc(C)c3s2)cc1,nt,nt,74*,+,nt,-3,109*
